Records with an inconclusive call do not appear. Where a call stands in place of a potency, no number is given. Calls of active or inactive are those of the source. Calls follow the shape of the dose curve; as a rule, active = well fitted curve in the direction sought with a large enough effect; inconclusive = small, poorly fitted or top-dose-only effect, or another doubt; inactive = no such curve, though single readings can be large; an effect the other way counts as inactive or inconclusive.
Assays:
[1] = qHTS to identify inhibitors of the type 1 interferon - major histocompatibility complex class I in skeletal muscle: primary screen against the NCATS Mechanism Interrogation Plate v5.0 (MIPE) Libary (AID 1347411); settings: iHSKM cells + IFN-b, HiBiT-tagged MHC-I luminescence, 24 h; series mostly up to 45.8 µM; also: nearly all actives have a fitted effect of over 65% in size; also: potency is read from the fitted curve at half-maximal effect
In short: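 IFN-beta-driven (4 ng/ml) HLA-B-HiBit expression in CRISPR-tagged C25cl48 myoblasts; compounds 11-pt, 1:3, max 46 uM, 24 hr exposure; lytic NanoLuc complementation luminescence.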

[2] = target: Calcium and integrin-binding protein 1 (Homo sapiens) (UniProt Q99828); experiment: Primary qHTS for Identification of Calcium Integrin Binding Protein 1 (CIB1) Competitor (AID 1508620); settings: CIB1-GST / FITC-alphaIIb peptide fluorescence polarization; series mostly up to 57.7 µM;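 also: GST tagged CIB1 binding a fluorescein labelled alphaIIb integrin peptide tracer; top concentration of the series differs between compounds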
In short: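 Fluorescence polarization competition: GST-tagged CIB1 (1 uM final) preincubated with compound 15 min at room temperature, then FITC-labelled alphaIIb peptide (100 nM final) added. After 15 min at room temperature, polarization read at Ex 480/Em 540.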

Sequence of Calcium and integrin-binding protein 1 (Homo sapiens) (Q99828 whole entry, looked up): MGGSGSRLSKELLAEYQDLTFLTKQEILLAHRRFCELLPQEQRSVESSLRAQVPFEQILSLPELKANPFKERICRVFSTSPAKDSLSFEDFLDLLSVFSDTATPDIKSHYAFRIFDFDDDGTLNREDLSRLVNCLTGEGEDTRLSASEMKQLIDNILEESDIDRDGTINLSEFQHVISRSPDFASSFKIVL

Row | SMILES | Potency [1] | outcome [2]
1 | O=C(NC1CCNCC1)c1[nH]ncc1NC(=O)c1c(Cl)cccc1Cl | 0.262 µM (active) | inactive
2 | O=C(NCCS(=O)(=O)c1ccc(C(F)(F)F)cn1)c1ccc(Cl)cc1 | inactive | inactive
3 | Cn1c2cc(S(C)=O)sc2c2cnn(Cc3cccc(N)c3)c(=O)c21 (stereo not given) | inactive | inactive
4 | Cc1cc(Nc2cc(NC(=O)c3c(Cl)cccc3Cl)ccn2)nc(N)n1 | 4.66 µM (active) | inactive
5 | C=CC(=O)Nc1cc2c(Nc3ccc(F)c(Cl)c3)ncnc2cc1C#CC(C)(C)N1CCN(C)CC1 | 8.29 µM (active) | inactive
6 | CC(C)(C)c1cnc(CSc2cnc(NC(=O)C3CCNCC3)s2)o1 | 0.262 µM (active) | inactive
7 | COc1cc(Nc2ncc(F)c(Nc3ccc4c(n3)N(COP(=O)(O)O)C(=O)C(C)(C)O4)n2)cc(OC)c1OC |  | inactive
8 | CC(C)(C)c1cc(C(C)(C)C)c(NC(=O)c2c[nH]c3ccccc3c2=O)cc1O | 23.4 µM (active) | inactive
